RORgamma inh – qHTS for inhibitors of ROR gamma transcriptional activity; Nuclear receptor ROR-gamma (Mus musculus), P51450; 310,000 tested, 5.4% active; Potency, µM (titrated, usually from 53.6 µM), usual class: inhibitors; Drosophila S2 Gal4-RORgamma UAS-luciferase reporter, 20 h; also: nearly all actives have a fitted effect of over 60% in size
Target sequence (P51450 whole entry, looked up, the tested form may be a part): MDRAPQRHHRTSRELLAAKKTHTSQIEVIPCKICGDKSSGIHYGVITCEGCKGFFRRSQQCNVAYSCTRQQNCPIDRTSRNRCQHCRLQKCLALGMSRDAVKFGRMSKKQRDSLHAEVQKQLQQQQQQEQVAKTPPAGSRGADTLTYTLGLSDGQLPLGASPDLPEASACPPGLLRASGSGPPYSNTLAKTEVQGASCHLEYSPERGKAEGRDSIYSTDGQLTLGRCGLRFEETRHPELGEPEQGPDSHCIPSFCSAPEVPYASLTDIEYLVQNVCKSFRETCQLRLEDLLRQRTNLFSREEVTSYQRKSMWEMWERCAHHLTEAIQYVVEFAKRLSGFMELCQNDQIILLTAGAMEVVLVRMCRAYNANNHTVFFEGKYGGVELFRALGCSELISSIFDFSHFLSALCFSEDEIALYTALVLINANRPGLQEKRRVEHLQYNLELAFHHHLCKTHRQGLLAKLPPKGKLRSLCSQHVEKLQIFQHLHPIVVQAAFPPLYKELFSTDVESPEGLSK
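Schneider cells (Drosophila), stable Gal4 DBD–ROR gamma + UAS-luc; 1 hr cmpd preincubation; Cu2+ induction 700 uM final; 20 hr ambient; luminescence.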
SW480 rereplic – A quantitative high throughput screen for small molecules that induce DNA re-replication in SW480 colon adenocarcinoma cells; SW480 DNA re-replication, Hoechst DNA content imaging, 48 h; Potency, µM (highest dose often 46.1 µM), most hits filed as activators; 340,000 tested, 1.8% active; AID 624297, 2012; also: nearly all actives have a fitted effect of over 55% in size
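Hoechst fluorescence of nuclei (405 nm excitation, 500-530 nm emission) measured by plate-scanning imager after 48 hr compound exposure at 37 C; re-replication scored as increased number of nuclei with elevated intensity.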
MCF10A rerep – A quantitative high throughput screen for small molecules that induce DNA re-replication in MCF 10a normal breast cells; MCF 10A DNA re-replication, Hoechst nuclear intensity, 48 h; Potency, µM (doses to about 46.1 µM), usual class: activators; 350,000 tested, 2.9% active; also: nearly all actives have a fitted effect of over 50% in size
IL1B secr inh – qHTS for Inhibitors of Inflammasome Signaling: IL-1-beta AlphaLISA Primary Screen; THP-1 LPS/ATP IL-1B secretion, AlphaLISA, 16 h; hits give low values; activity change, % at 57.5 µM; 360,000 tested, 4.7% active; in the data active = activity change below about -50%; inconclusive = mostly about -30% to -49%
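THP-1 cells pretreated 1 hr with compounds (up to 57.5 uM final), then stimulated with LPS (250 ng/mL final) plus ATP (1.25 mM final); secreted IL-1B measured by AlphaLISA after 16 hr, decreased signal indicating inhibition.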
Gal4-VP16 FLuc – VP16 counterscreen qHTS for inhibitors of ROR gamma transcriptional activity. Drosophila S2 Gal4-VP16 UAS-luciferase, luminescence, 20 h. Potency, µM (highest dose often 53.6 µM), usual class: inhibitors. AID 2546, 2010. 310,000 tested, 3.5% active;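 also: Gal4-VP16 expression switched on by copper sulfate through the metallothionein promoter; nearly all actives have a fitted effect of over 50% in size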
Of the large screens only hits and unclear results are named; the others gave an inactive call; ! = not active in a repeat. A selection: hits, their analogues and other compounds. The true share with any hit is near 11%. Unless noted, calls follow the shape of the dose curve; as a rule, active = well fitted curve in the direction sought with a large enough effect; inconclusive = small, poorly fitted or top-dose-only effect, or another doubt; inactive = no such curve, though single readings can be large; an effect the other way counts as inactive or inconclusive.

C=CC(=O)N1C(=O)c2ccccc2S1(=O)=O	none (no result: SW480 rereplic, MCF10A rerep, IL1B secr inh)
CC1=NC(Nc2nc(C)c3ccccc3n2)=NC(C)(C)C1	IL1B secr inh -99.9
Cc1cc(C(F)(F)F)n2nc(-c3cccs3)cc2n1	none
Oc1ccc(/C=N/NC(=S)NCC2CCCO2)cc1 (stereo unspecified)	RORgamma inh inconclusive
CNC(=S)N/N=C/c1cc(Br)c(OCc2ccncc2)c(OC)c1	Gal4-VP16 FLuc inconclusive
CC(C)OCCCn1c(=S)[nH]c2ccc(N3CCOCC3)cc2c1=O	none
Cc1cccc(NC(=O)NNC(=O)c2cc3ccccc3cc2O)c1C	MCF10A rerep inconclusive
O=C(c1ccc(COc2ccccc2Br)cc1)N1CCCCC1	IL1B secr inh -58
COC(=O)c1cc(=O)n(-c2ccc(F)cc2)c(=Nc2ccc(F)cc2)s1	RORgamma inh inconclusive, SW480 rereplic inconclusive, MCF10A rerep 5.2µM, IL1B secr inh -105, Gal4-VP16 FLuc 16µM
S=C1SCN(Cc2ccccn2)CN1Cc1ccco1	RORgamma inh inconclusive, SW480 rereplic 7.3µM, MCF10A rerep 4.1µM
COc1ccccc1OCc1n[nH]c(=S)n1Cc1ccccc1	none
COc1ccc(Cl)cc1NC(=O)CN(C)C(=O)Cn1cnnn1	none (no result: RORgamma inh, Gal4-VP16 FLuc)
Cc1sc2ncnc(NCC(c3ccccc3)N(C)C)c2c1C (stereo unspecified)	IL1B secr inh inconclusive
COc1ccc(NC(=O)COc2ccc(/C=C/c3cccc[n+]3C)cc2OC)cc1	none
COc1ccc(OC)c(C(=O)c2ccc(C(=O)c3cc(OC)ccc3OC)cc2)c1	IL1B secr inh -75.1
O=c1cnc2cnc(Oc3cccc(Cl)c3)nc2n1Cc1ccc(F)cc1	none (no result: SW480 rereplic, MCF10A rerep, IL1B secr inh)
C=C(COC)C1=CCC(C(=O)OC)(C(=O)OC)[C@@H](C[N+](=O)[O-])c2ccccc21	none (no result: SW480 rereplic, MCF10A rerep, IL1B secr inh)
CCC1=C2CC[C@H]3C(=O)N(CC(=O)OC)C(=O)[C@H]3[C@H]2[C@@]2(C)C(=O)N(Cc3ccccc3)C(=O)N2C1=O	none (no result: SW480 rereplic, MCF10A rerep, IL1B secr inh)
CCCc1c(C)nn(C(=O)/C(C#N)=N/Nc2ccccc2[N+](=O)[O-])c1C	none
CC(NCC(O)COCCC12CC3CC(CC(C3)C1)C2)c1ccccc1 (stereo unspecified)	RORgamma inh 13µM, SW480 rereplic inconclusive, MCF10A rerep inconclusive, IL1B secr inh -98, Gal4-VP16 FLuc inconclusive
Cc1cc([N+](=O)[O-])cc2c1NC(=O)C2(O)N1CCOCC1 (stereo unspecified)	RORgamma inh 11µM, Gal4-VP16 FLuc inconclusive
COc1ccc(CN2C(=O)C(CC(=O)NCC3CCCCC3)CC(C(=O)N(C)C)=C2C)cc1 (stereo unspecified)	none (no result: RORgamma inh, SW480 rereplic, MCF10A rerep, Gal4-VP16 FLuc)
COC(=O)C(=Cc1ccccc1[N+](=O)[O-])C(=O)OC	RORgamma inh inconclusive, SW480 rereplic inconclusive, MCF10A rerep 23.1µM, IL1B secr inh -65.5
S=c1[nH]nc(-c2cc3ccccc3o2)n1Cc1ccccc1	RORgamma inh 0.631µM, Gal4-VP16 FLuc 1.78µM
OCc1cn(-c2ccccc2)nc1-c1ccc2c(c1)OCCO2	RORgamma inh inconclusive, MCF10A rerep inconclusive
CCCc1[nH][nH]c(=O)c1C(c1ccc(Br)cc1)C(C#N)C#N (stereo unspecified)	IL1B secr inh inconclusive, Gal4-VP16 FLuc inconclusive
CCCn1nnnc1NCc1ccc(SC)cc1	IL1B secr inh -58
Nc1nc(NCCCN2CCOCC2)nc(Nc2cccc(Cl)c2)c1[N+](=O)[O-]	SW480 rereplic inconclusive, IL1B secr inh -91.6
CCCCCn1c(=NC(=O)c2ccco2)c(C(=O)OCC)cc2c(=O)n3ccccc3nc21	SW480 rereplic inconclusive, MCF10A rerep inconclusive, IL1B secr inh -74.1!
O=C1C=C(Nc2ccc(O)cc2)C(=O)c2ccccc21	SW480 rereplic inconclusive, MCF10A rerep inconclusive, Gal4-VP16 FLuc inconclusive
O=C(N/N=C/c1cc(Br)c(Br)o1)c1cc2ccccc2o1	RORgamma inh 5.01µM, MCF10A rerep inconclusive, IL1B secr inh inconclusive, Gal4-VP16 FLuc 6.31µM
CCc1nc2ccc(C(=O)Nc3cccc(OCC(=O)N(C)C)c3)cn2c1N(C=O)Cc1ccc(OC)cc1	none (no result: RORgamma inh, SW480 rereplic, MCF10A rerep, Gal4-VP16 FLuc)
CC(=O)Nc1ccc(N(C(=O)c2ccco2)C(C(=O)NC2CCCC2)c2ccncc2)cc1 (stereo unspecified)	none
COc1ccccc1CNC(=S)Nc1cc(C)ccc1C	RORgamma inh 3.2µM, Gal4-VP16 FLuc inconclusive
COc1ccc(NC(=O)CNc2cccc(S(=O)(=O)N3CCCCCC3)c2)c([N+](=O)[O-])c1	none (no result: RORgamma inh, Gal4-VP16 FLuc)
Nc1ncnc2c1nc(Br)n2C1OC(CO)C(O)C1O (stereo unspecified)	none (no result: SW480 rereplic, MCF10A rerep, IL1B secr inh)
CC(C)C(=O)Nc1ccc(NC(=O)c2cccc(F)c2)cn1	RORgamma inh inconclusive, IL1B secr inh -60.1
Cc1cccc(OCC(=O)N2CCc3ccccc3C2)c1C	none (no result: RORgamma inh, SW480 rereplic, MCF10A rerep, Gal4-VP16 FLuc)
CCCCCCCCn1c2c(c(=N)c3ccccc31)CCC2	MCF10A rerep inconclusive, IL1B secr inh -95.7
Cc1ccc(N(CC(=O)Nc2ccc(F)c(Cl)c2)S(=O)(=O)c2c(C)noc2C)cc1	MCF10A rerep 11.6µM
C(=C\c1ccccn1)/c1ccncc1	none
CCOC(=O)c1cc(-c2ccccc2)nn1Cc1cc(CC)no1	none (no result: RORgamma inh, Gal4-VP16 FLuc)
Cn1cc(C(c2ccccc2OCC(=O)O)c2cn(C)c3ccccc23)c2ccccc21	MCF10A rerep inconclusive
